The whole screen tested about 1,400 compounds, of which about 380 (27%) were called active. Some of the results follow. Values without a mark were called inactive.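 The calls were made as follows: active = mean inhibition above 50% across duplicate retests at 10 µM; inactive = the rest.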
experiment: inhibition of NALP1/ASC/caspase-1 reporter signal in yeast, confirmation, NALP1 inhibitor project, S. cerevisiae, luminescence, single concentration (AID 488841);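 also: plate controls were DMSO in galactose medium for no effect and cells in plain SD medium for full effect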; details: S. cerevisiae NALP1/ASC/Caspase-1 reporter, beta-gal luminescence; at 10 µM; stronger effect = higher value

| SMILES | inhibition |
| --- | --- |
| Cn1c(=O)n(CCCOc2ccc(Cl)cc2)c2ccccc21 | 45.5% |
| CCOc1ccccc1C(=O)OCC(=O)Nc1ccc(N2CCCCC2)cc1 | 36.1% |
| CCOC(=O)C1CCCN(C2CC(=O)N(c3cccc(C(F)(F)F)c3)C2=O)C1 (stereo not given) | 32.6% |
| C=C(C)C(=O)Nc1nnc(-c2cccs2)s1 | 55.5% (active) |
| CC1CCCCN1S(=O)(=O)c1cnc(Cl)c(Br)c1 (stereo not given) | 68.1% (active) |
| O=S(=O)(Nc1ccncc1Cl)c1ccccc1 | 27.6% |
| Cc1cccc(NC2=C(Cl)C(=O)OC2NC(=O)c2ccccc2)c1 (stereo not given) | 7.1% |
| CC(=O)Nc1ccc2nc(CN3CCC(CO)(CCc4ccccc4)CC3)ccc2c1 | 34.5% |
| OC(CN1CCN(Cc2ccccc2)CC1)Cn1c2ccccc2c2ccccc21 (stereo not given) | 63.1% (active) |
| COc1cccc(CNC(=O)CSc2ccc(-c3ccncc3)nn2)c1 | 34.1% |
| Cc1ccccc1Nc1cc(C)c2c(O)cccc2n1 | 65.8% (active) |
| O=C(CN1CCOCC1)Nc1ccccc1Sc1ccc(Cl)cc1 | 32.2% |
| O=C(COC(=O)Cc1c(F)cccc1Cl)NCCC1=CCCCC1 | 37.5% |
| Cc1c(Cl)sn(-c2ccc(Cl)cc2)c1=O | 73.5% (active) |
| CN(C)CCCN(C(=O)CCOc1ccccc1)c1nc2c(F)cccc2s1 | 64.8% (active) |
| COCCN(CCOC)c1ncnc2c1cnn2-c1ccc(Cl)cc1 | 56.8% (active) |
| Cc1noc2ncc(C(=O)c3cc(F)ccc3O)cc12 | 17.8% |
| CCOC(=O)C1=NN(C(=O)c2ccc(C)cc2)C(O)(c2ccc(Cl)cc2)C1 (stereo not given) | 45.7% |
| C1CCC(C(CC2CCCCN2)C2CCCCC2)CC1 (stereo not given) | 54.6% (active) |
| CC(/C=N/NC(=O)c1c(Br)cnn1C)=C\c1ccccc1 | 54.4% (active) |
| CCOC(=O)/C(=N\Nc1ccc(Cl)cc1)c1csc(Nc2ccccc2)n1 | 27.4% |
| CC1CN(C(=O)Nc2ccc3c(c2)OCO3)CC(C)O1 (stereo not given) | 30.4% |
| CN(C)CCNC=C(C(=O)Nc1ccc(Cl)cc1Cl)C(=O)Nc1ccc(Cl)cc1Cl | 38.9% |
| Cc1cc(C)cc(Cn2ncc(Cl)c(Cl)c2=O)c1 | 60.6% (active) |
| CSc1ccc(CN(C)CC(=O)Nc2ccc(C)cc2Br)cc1 | 47.1% |
| O=C(Nc1ccc(Cl)c(Cl)c1)c1ccncc1 | 49.2% |
| CC(=O)Nc1sc2c(c1-c1nc3ccccc3s1)CCN(C(C)C)C2 | 92.9% (active) |

| SMILES | inhibition |
| --- | --- |
| O=[N+]([O-])c1ccc(O)c2ncccc12 | 93.5% (active) |
| COc1ccc(N2C(=O)C(Cl)=C(Nc3c(C)n(C)n(-c4ccccc4)c3=O)C2=O)cc1 | 36.8% |
| CNCc1ccccc1Sc1cc(O)ccc1O | 26.8% |
| COc1cc(C(=O)CCN2CCC(c3ccccc3)C2)cc(OC)c1OC (stereo not given) | 41% |
| Cc1sc(NC(=O)c2ccco2)nc1-c1ccccc1 | 73% (active) |
| CCOc1ccccc1C(=O)Nc1cnn(Cc2ccc(F)cc2)c1 | 57.7% (active) |
| O=C(O)/C=C/C(=O)OC1CC2CCC1C2 (stereo not given) | 24.1% |
| COc1cc(/C=C/C(=O)c2ccc(Cl)s2)cc(OC)c1O | 50.9% (active) |
| Cc1cc(C)cc(NS(=O)(=O)c2ccc(NC(=S)NC(=O)c3ccc(Br)o3)cc2)c1 | 45.4% |
| CCOc1ccc(NC(=O)/C=C/c2ccccc2)c([N+](=O)[O-])c1 | 31.1% |
| Cc1ccc(CN2CCN(/N=C/c3ccc(C(F)(F)F)cc3)CC2)c(C)c1 | 49% |
| CC(CC(=O)Nc1cccc(Cl)c1)c1ccccc1 (stereo not given) | 42.7% |
| COC(=O)Cn1nc(-c2ccccc2)c2ccccc21 | 99.7% (active) |
| CCOC(=O)c1c(C(F)(F)C(F)(F)C(F)(F)C(F)(F)F)n[nH]c1C | 30% |
| O=C(COc1ccc(CO)cc1Cl)Nc1ccc(F)cc1 | 25.6% |
| O=C1C(Nc2ccccc2)=C/C(=N/S(=O)(=O)c2cccs2)c2ccccc21 | 49.6% |
| Cc1cc(NC(=O)/C=C/c2ccccc2Cl)no1 | 46.5% |
| Cc1cccc2sc(N(CCCN(C)C)C(=O)c3sc4ccccc4c3Cl)nc12 | 35.9% |
| Cc1cccc(C(=O)NNC(=O)CN2C(=O)c3ccccc3C2=O)c1 | 24.9% |
| COC(=O)N/N=C(\C)c1ccc2ccccc2c1OC(F)F | 55.9% (active) |
| C=CCc1cc(Cl)ccc1OCCOCCNCCOC | 41.8% |
| O=C1C=CCC(/C=C/c2ccccc2)O1 (stereo not given) | 69.2% (active) |
| CC(=O)N(C1=C(Cl)C(=O)c2ccccc2C1=O)C1CCCCC1 | 58% (active) |
| c1ccc(-c2c(-c3ccccc3)n(Cc3ccco3)c3ncnc(NCCCn4ccnc4)c23)cc1 | 38% |
| CSc1ccc(S(=O)(=O)NCc2ccc(C)cc2)cc1 | 38.7% |
| CC(=O)Nc1cccc(OCCCNC(=O)C2CCC2)c1 | 28.2% |
| CCOc1ccc(C(=O)Nc2ccc(-c3nc4ccccc4[nH]3)cc2)cc1[N+](=O)[O-] | 26.6% |

| SMILES | inhibition |
| --- | --- |
| COC(=O)/C=C/C(=O)N1CCN(c2cccc(Cl)c2)CC1 | 54.7% (active) |
| Cc1cccc(/C=N/n2c(-c3cc(-c4ccccc4)n[nH]3)n[nH]c2=S)c1 | 27.3% |
| CCCCOc1ccc(CSC2=NCCN2)cc1[N+](=O)[O-] | 43.9% |
| CN(C#N)c1nc(Cl)nc(Nc2cccc(Cl)c2)n1 | 23.4% |
| CCN(CC)c1ccc(/C=N/OC(C)C(=O)Nc2ccc(C)cc2)cc1 (stereo not given) | 41% |
| CCOc1ccccc1C1CC(=O)NC(SCC(=O)Nc2nccs2)=C1C#N (stereo not given) | 10.4% |
| COCCNC(=O)CCc1ccc(S(=O)(=O)Nc2ccc(C)cc2)cc1 | 25.8% |
| Cc1cc(=O)oc2cc(OCC(=O)N3CCN(C(=O)c4ccco4)CC3)ccc12 | 21.1% |
| N#C/C(=C\c1ccc([N+](=O)[O-])o1)c1nc2ccccc2[nH]1 | 24.8% |
| Cc1cc(N/N=C/c2ccccc2)nc(NCc2ccccc2)n1 | 58.4% (active) |
| CCN(CC)S(=O)(=O)c1ccc2[nH]c(=O)cc(C(=O)Nc3ccc(C)c(S(=O)(=O)N(CC)CC)c3)c2c1 | 27.6% |
| Cc1ccc(NC(=O)CNc2ccc(OC(C)C)cc2)cc1 | 50.8% (active) |
| COc1ccccc1NC(=O)c1ccc(C)s1 | 38.7% |
| Cc1ccc(CN2CCN(/N=C/c3cccs3)CC2)cc1 | 34.5% |
| CCCCNC(=O)COC(=O)c1ccc(Cl)c(S(N)(=O)=O)c1 | 25.9% |
| O=C(c1ccc(Cl)c([N+](=O)[O-])c1)N(c1ccccn1)c1ccccn1 | 24.1% |
| CN(Cc1ccccc1)C(=O)c1ccc([N+](=O)[O-])o1 | 40.2% |
| Cc1nc2nc3c(cn2n1)C(=O)CCC3 | 6.55% |
| COc1cccc(C2c3c(-c4ccccc4O)n[nH]c3C(=O)N2Cc2ccco2)c1 (stereo not given) | 29.4% |
| C(=C\c1nc(N2CCCCCC2)c2ccccc2n1)/c1ccccc1 | 70.2% (active) |
| O=C(CN1CCN(c2cccc(Cl)c2)CC1)Nc1ccc(S(=O)(=O)N2CCOCC2)cc1 | 35.4% |
| COC(=O)Nc1sc2nc(C)cc(C)c2c1-n1cccc1 | 54% (active) |
| C=CCNC(=S)N/N=C(\C)c1ccccn1 | 57.5% (active) |
| CC[n+]1c(/C=C/N(C)c2ccccc2)n(-c2ccccc2)c2ccc(-c3nc4ccccc4s3)cc21 | 55.8% (active) |
| CC[n+]1c(/C=C/c2ccc(N(C)C)cc2)ccc2ccccc21 | 85.5% (active) |
| CN(C)CCCN(C(=O)c1ccc2c(c1)CCCC2)c1nc2ccc(F)cc2s1 | 64.8% (active) |
| CC(C)CCN(C(=O)Nc1ccccc1)C(C)c1cccs1 (stereo not given) | 29.9% |

| SMILES | inhibition |
| --- | --- |
| Cc1sc2ncnc(N/N=C/c3ccccc3O)c2c1C | 40.2% |
| CCCCCCCCCCCCCCCCn1cc[n+](CC(C)=O)c1 | 76.5% (active) |
| Cc1n[nH]c(C)c1S(=O)(=O)N1CCN(C2CCCCC2)CC1 | 16.5% |
| OCCn1c(-c2ccc(F)cc2)csc1=Nc1ccccc1 | 27.4% |
| O=C(c1cccc([N+](=O)[O-])c1)n1nc(-c2ccccc2)nc1NCc1ccccc1 | 37% |
| S=C(NCCc1ccccc1)Nc1ccc(Br)cc1 | 70.2% (active) |
| C=CCn1c(=O)c2ccc(C(=O)NCc3ccccc3)cc2n(Cc2ccccc2Cl)c1=O | 27% |
| OC(CSc1c(Cl)cccc1Cl)CN1CCN(c2ccccc2F)CC1 (stereo not given) | 40.9% |
| Cc1oc(C(=O)O)cc1COc1ccc2c3c(c(=O)oc2c1)CCC3 | 14.6% |
| Cn1c(=O)c([N+](=O)[O-])c(-n2cnc3ccccc32)c2ccccc21 | 37% |
| S=C1SCN(Cc2cccnc2)CN1Cc1cccnc1 | 76% (active) |
| O=C(Nc1cc(Cl)ccc1-n1cncn1)c1ccc([N+](=O)[O-])s1 | 90.7% (active) |
| Cc1ccc(C(=O)c2c(NC(=O)c3ccncc3)sc3c2CCCC3)cc1 | 51% (active) |
| Cc1ccc(NC(=S)Nc2ccc(Cl)c(Cl)c2)c(OC(F)F)c1 | 33.8% |
| COc1cccc(N2CCN(C3CCCC(C)C3)CC2)c1 (stereo not given) | 25.3% |
| Cc1nc(NC(=O)/C=C/c2ccccc2)n[nH]1 | 40.7% |
| CC1CCN(CCOc2cccc(Br)c2)CC1 | 36% |
| OC(CNCCc1ccc(C(F)(F)F)cc1)COc1cccc2ccccc12 (stereo not given) | 65.5% (active) |
| O=C(c1ccccc1)c1c2c(cc3sc4ccccc4[n+]13)-c1cccc3cccc-2c13 | 35.5% |
| Cc1ccc(N2C(=O)CC(Sc3ccccc3C(=O)O)C2=O)cc1 (stereo not given) | 40.4% |
| CS(=O)(=O)n1nc(-c2ccc(Cl)cc2)nc1SCc1ccccc1 | 36.2% |
| O=C(O)c1ccccc1SC1CC(=O)N(c2ccccc2)C1=O (stereo not given) | 37.8% |
| COC(=O)c1ccccc1SC1CC(=O)N(c2cccc(C)c2)C1=O (stereo not given) | 34% |
| CC1CCN(C(=O)/C=C/c2ccc(C(C)(C)C)cc2)CC1 | 54.6% (active) |

— PubChem BioAssay AID488841 (Sanford-Burnham Center for Chemical Genomics, 2010)
